# Reference: PubChem BioAssay (Tox21)
# Inconclusive results are not listed. Where a call stands in place of a potency, no number is given. Activity calls are given as the source filed them. Calls come from the whole dose curve; as a rule, active = well fitted cell-killing curve with a large enough effect in the repeat runs; inconclusive = weak or mixed curves; inactive = no such curve, though single readings can be large or run the other way.
# Assay: qHTS assay to identify small molecule antagonists of the peroxisome proliferator-activated receptor delta (PPARd) signaling pathway - cell viability counter screen (AID 743213); note: nearly all actives have a fitted effect of over 50% in size
# Conditions: PPARd-bla HEK293H viability, CellTiter-Glo luminescence, 17 h; series mostly up to 62 µM
# Description: U.S. Tox21 Program National Center for Advancing Translational Sciences [NCATS] NIH Chemical Genomics Center [NCGC] U.S. Environmental Protection Agency [EPA] National Institutes of Environmental Health Sciences [NIEHS] National Toxicology Program [NTP] U.S. Food and Drug Administration [FDA] Tox21 Assay Overview: The peroxisome proliferator-activated receptors (PPARs) are lipid-activated transcription factors of the nuclear receptor superfamily with three distinct subtypes namely PPAR alpha, PPAR delta (PPARd) and PPAR gamma. All these subtypes heterodimerizes with Retinoid X receptor (RXR) and have different physiological functions. […] To identify the compounds that inhibit PPAR-delta signaling, GeneBLAzer PPAR delta UAS-bla HEK293H cell line (Invitrogen, Carlsbad, CA, USA) containing a beta-lactamase reporter gene under the control of an Upstream Activator Sequence (UAS) was used to screen the Tox21 compound library. The cytotoxicity of the Tox21 compound library against the PPARd-bla cell line was tested in parallel by measuring the cell viability using CellTiter-Glo assay (Promega, Madison, WI) in the same wells.
# Tox21 Assay Protocol Summary: PPARd-bla cells were dispensed at 3000 cells/5uL/well in 1536-well black wall/clear bottom plates using a Multidrop Combi (Thermo Fisher Scientific, Waltham, MA) dispenser. After the assay plates were incubated at 37 C and 5% CO2 for 5 h, 23 nL of compounds dissolved in DMSO, positive controls or DMSO only was transferred to the assay plate by a Pintool station (Kalypsys, San Diego, CA), followed by addition of 1ul L165041 (300 nM, final concentration in the wells). The assay plates were incubated at 37 C for 17 h, and then 1 uL of LiveBLAzerTM B/G FRET substrate was added using a Bioraptr Flying Reagent Dispenser (FRD) workstation (Beckman Coulter, Indianapolis, IN, USA). The assay plates were incubated at room temperature for 2 h and fluorescence intensity was measured by an Envision plate reader (PerkinElmer, Shelton, CT). For cell viability readout that measures cytotoxicity, 3 ul/well of CellTiter-Glo reagent was added into the assay plates using a Bioraptr FRD. After 30 min incubation at room temperature, the luminescence intensity in the plates was measured using a ViewLux plate reader (PerkinElmer).
row,Compound,Potency
1,CC1=CC[C@H]2C[C@@H]1C2(C)C,inactive
2,CS(=O)(=O)Nc1ccc([N+](=O)[O-])cc1Oc1ccccc1,inactive
3,O=c1c(-c2ccc(O)cc2)coc2cc(O)ccc12,inactive
4,CCCCCCC(C)(C)S,inactive
5,CCCCOCCO,inactive
6,CCCCCCCCCC(=O)O,inactive
7,Cc1cc(NS(=O)(=O)c2ccc(N)cc2)no1,inactive
8,c1ccc2ccccc2c1,inactive
9,O=S(=O)(O)c1cc(S(=O)(=O)O)c2c(N=Nc3ccccc3)c(O)ccc2c1,inactive
10,CC(C)(N=C=O)c1cccc(C(C)(C)N=C=O)c1,inactive
11,NC(=O)NNc1ccccc1,inactive
12,CC1COc2ccccc2N1C(=O)C(Cl)Cl (stereo not given),inactive
13,O=[N+]([O-])c1cccc(Cl)c1,inactive
14,Nc1nc2ncc(CNc3ccc(C(=O)N[C@@H](CCC(=O)O)C(=O)O)cc3)nc2c(=O)[nH]1,inactive
15,O=C1N=C(O)CN1/N=C/c1ccc(-c2ccc([N+](=O)[O-])cc2)o1,inactive
16,CCOC(=O)C1OC1c1ccccc1 (stereo not given),inactive
17,CC(C)Cc1ccccc1,inactive
18,Cc1ccc(C)c(C)c1,inactive
19,O=[N+]([O-])C(CO)(CO)CO,inactive
20,Oc1c(Cl)cc(Cl)c(Cl)c1Cl,inactive

row,Compound,Potency
1,NCc1cccc(CN)c1,inactive
2,CC1CC(OC(=O)c2ccccc2O)CC(C)(C)C1 (stereo not given),inactive
3,C=C(C)C(=O)OCCCCCC,inactive
4,Clc1ccc(Cl)c(Cl)c1Cl,inactive
5,O=C(Oc1ccccc1)c1ccc(O)cc1,inactive
6,O=C1CCCCC1,inactive
7,O=C(c1cc(O)c(O)c(O)c1)c1ccc(O)c(O)c1O,inactive
8,O=Nc1ccc(O)cc1,inactive
9,NCCc1ccc(O)c(O)c1,inactive
10,CC(C)(CO)COC(=O)C(C)(C)CO,inactive
11,CN(C)c1ccc(C(=N)c2ccc(N(C)C)cc2)cc1,inactive
12,O=[N+]([O-])c1cc(N(CCO)CCO)ccc1NCCO,inactive
13,CC(=O)Nc1ccc(C(=O)O)cc1,inactive
14,O=S(=O)(Oc1ccc(Cl)cc1Cl)c1ccccc1,inactive
15,Cc1cc(Cc2ccc(N)c(C)c2)ccc1N,inactive
16,CC#C[C@]1(O)CC[C@H]2[C@@H]3CCC4=CC(=O)CCC4=C3[C@@H](c3ccc(N(C)C)cc3)C[C@@]21C,inactive
17,C=C(C)C(=O)OCC(CC)(COC(=O)C(=C)C)COC(=O)C(=C)C,inactive
18,CC[Si](OC(C)=O)(OC(C)=O)OC(C)=O,inactive
19,OC1CCCC1,inactive
20,CCCCC(CC)COC(=O)/C=C\C(=O)OCC(CC)CCCC (stereo not given),inactive
